Among all 5,500 compounds or so, about 2,000 (36%) were called active. Not shown: some 18% with an inconclusive outcome. No stated cut-off is given here; in the data, active means normalized growth mostly below about 0.91 (no sharp cut-off); inconclusive means no clear call, values can overlap the other calls; inactive means mostly above about 0.92. Some of the results follow.
Assay: chemical genetic growth profiling, strain panel (AID 1159580);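 further: tested at 20 µM; growth read once vehicle control cultures reached saturation at 30 °C; 1 = growth at the plate median or of vehicle wells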
Conditions: S. cerevisiae deletion strains, growth OD

Measured: normalized growth

Cc1ccc(OCC(O)C(C)NC(C)C)c2c1CCC2 (stereo unspecified)
inactive: locus YAL040C, strain CLN3, stronger effect = lower value 0.989 | locus YCL061C, strain MRC1 (second series), stronger effect = lower value 0.993 | locus YDR150W, strain NUM1, stronger effect = lower value 1.01 | locus YDR363W, strain ESC2, stronger effect = lower value 0.961 | locus YER002W, strain NOP16, stronger effect = lower value 0.977 | locus YGR078C, strain PAC10, stronger effect = lower value 0.982 | locus YGR229C, strain SMI1, stronger effect = lower value 1.01 | locus YMR263W, strain SAP30, stronger effect = lower value 1 | locus YNL128W, strain TEP1, stronger effect = lower value 0.985 | locus YNL153C, strain GIM3, stronger effect = lower value 1 | locus YNL175C, strain NOP13, stronger effect = lower value 0.982 | locus YNL197C, strain WHI3, stronger effect = lower value 0.972 | locus YNL224C, strain SQS1, stronger effect = lower value 1 | locus YOR083W, strain WHI5 (second series), stronger effect = lower value 1 | locus YPL055C, strain LGE1, stronger effect = lower value 1

O=C(NC(=S)NNc1ncc(C(F)(F)F)cc1Cl)c1cccs1
active: locus YAR019C, strain CDC15, stronger effect = lower value 0.665 | locus YBL105C, strain PKC1, stronger effect = lower value 0.764 | locus YBR135W, strain CKS1, stronger effect = lower value 0.604 | locus YBR136W, strain MEC1, stronger effect = lower value 0.537 | locus YBR160W, strain CDC28, stronger effect = lower value 0.692 | locus YDL017W, strain CDC7, stronger effect = lower value 0.727 | locus YDL028C, strain MPS1, stronger effect = lower value 0.537 | locus YDL101C, strain DUN1, stronger effect = lower value 0.576 | locus YDL108W, strain KIN28, stronger effect = lower value 0.726 | locus YDL132W, strain cdc53, stronger effect = lower value 0.588 | locus YDL214C, strain PRR2, stronger effect = lower value 0.218 | locus YDR052C, strain DBF4, stronger effect = lower value 0.581 | locus YDR054C, strain cdc34, stronger effect = lower value 0.492 | locus YDR226W, strain ADK1, stronger effect = lower value 0.527 | locus YDR477W, strain SNF1, stronger effect = lower value 0.31 | locus YER123W, strain YCK3, stronger effect = lower value 0.17 | locus YER133W, strain GLC7, stronger effect = lower value 0.37 | locus YFL009W, strain cdc4, stronger effect = lower value 0.51 | locus YFL029C, strain CAK1, stronger effect = lower value 0.59 | locus YFR003C, strain YPI1, stronger effect = lower value 0.738 | locus YFR019W, strain FAB1, stronger effect = lower value 0.384 | locus YFR028C, strain CDC14, stronger effect = lower value 0.482 | locus YGR040W, strain KSS1, stronger effect = lower value 0.28 | locus YGR052W, strain FMP48, stronger effect = lower value 0.171 | locus YGR092W, strain DBF2, stronger effect = lower value 0.163 | locus YHR030C, strain SLT2, stronger effect = lower value 0.287 | locus YHR079C, strain IRE1, stronger effect = lower value 0.294 | locus YHR082C, strain KSP1, stronger effect = lower value 0.296 | locus YHR205W, strain SCH9, stronger effect = lower value 0.244 | locus YIL147C, strain SLN1, stronger effect = lower value 0.609 | locus YJL095W, strain BCK1, stronger effect = lower value 0.244 | locus YJL128C, strain PBS2, stronger effect = lower value 0.328 | locus YJL157C, strain FAR1, stronger effect = lower value 0.198 | locus YJR016C, strain ILV3, stronger effect = lower value 0.624 | locus YJR066W, strain TOR1 (second series), stronger effect = lower value 0.15 | locus YJR066W, strain TOR1, stronger effect = lower value 0.237 | locus YKL048C, strain ELM1, stronger effect = lower value 0.256 | locus YKL067W, strain YNK1, stronger effect = lower value 0.17 | locus YKL101W, strain HSL1, stronger effect = lower value 0.242 | locus YKL193C, strain SDS22, stronger effect = lower value 0.629 | locus YKL203C, strain TOR2, stronger effect = lower value 0.234 | locus YLR113W, strain HOG1, stronger effect = lower value 0.252 | locus YLR133W, strain CKI1, stronger effect = lower value 0.251 | locus YLR403W, strain SFP1, stronger effect = lower value 0.123 | locus YML070W, strain DAK1, stronger effect = lower value 0.247 | locus YMR001C, strain CDC5, stronger effect = lower value 0.549 | locus YMR205C, strain PFK2 (second series), stronger effect = lower value 0.23 | locus YMR277W, strain FCP1, stronger effect = lower value 0.413 | locus YNL006W, strain LST8, stronger effect = lower value 0.714 | locus YNL020C, strain ARK1, stronger effect = lower value 0.211 | locus YNL161W, strain CBK1, stronger effect = lower value 0.533 | locus YNL183C, strain NPR1, stronger effect = lower value 0.195 | locus YNL207W, strain RIO2, stronger effect = lower value 0.6 | locus YNL222W, strain SSU72, stronger effect = lower value 0.559 | locus YNL307C, strain MCK1 (second series), stronger effect = lower value 0.146 | locus YOL078W, strain AVO1, stronger effect = lower value 0.585 | locus YOL136C, strain PFK27, stronger effect = lower value 0.276 | locus YOR061W, strain CKA2, stronger effect = lower value 0.242 | locus YOR119C, strain RIO1, stronger effect = lower value 0.237 | locus YOR231W, strain MKK1, stronger effect = lower value 0.256 | locus YOR329C, strain SCD5, stronger effect = lower value 0.727 | locus YPL031C, strain PHO85, stronger effect = lower value 0.441 | locus YPL153C, strain RAD53, stronger effect = lower value 0.283 | locus YPL204W, strain HRR25, stronger effect = lower value 0.315 | locus YPL209C, strain IPL1, stronger effect = lower value 0.736 | locus YPL256C, strain CLN2, stronger effect = lower value 0.367 | locus YPR025C, strain CCL1, stronger effect = lower value 0.745 | locus YPR106W, strain ISR1, stronger effect = lower value 0.472 | locus YPR111W, strain DBF20, stronger effect = lower value 0.453 | strain NNK1, stronger effect = lower value 0.492 | strain TSCII, stronger effect = lower value 0.524
